Screens as filed in PubChem.
Rows were chosen to be rich in hits. Some 10% of all compounds tested hit in one or more screens of this group.
PNC assembly inh: blocks assembly of the perinucleolar compartment; PC3M PTB-GFP, PNC prevalence imaging, 16 h; hits give low values; activity change (PNC), negative = inhibition, % at 10 µM; actives 3.1% (n = 140,000);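 active means readout at or below -70, meaning at least 70% loss of cells showing the perinucleolar compartment, a nuclear body marking cancer cells; inconclusive means readout between -30 and a set limit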;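 further: plate controls were DMSO wells for no effect and camptothecin positive control wells for full effect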
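Compounds are pinned in duplicate onto adhered PC3M cells stably expressing GFP-tagged PTB and incubated 16 h at 37 C. Cells are then fixed, nuclei stained with Hoechst, and PNC-positive cells counted.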
ALDH1A1 block: inhibitors of human aldehyde dehydrogenase 1A1. Potency, µM (highest dose often 75.3 µM), inactives show at the top dose activity, negative = inhibition, actives largely listed as inhibitors. P00352. Purified ALDH1A1, NADH fluorescence, propionaldehyde substrate. AID 1030. actives 7.3% (n = 220,000);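 further: potency means the concentration at half of the fitted maximal effect; plate controls were no enzyme wells and a reference inhibitor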
HPGD block: blocks human HPGD enzyme activity | P15428 | Potency, µM, for the others: top-dose activity change, negative = inhibition, actives largely listed as inhibitors | actives 4.3% (n = 150,000) | AID 894 | purified HPGD, NADH fluorescence kinetic, PGE2 substrate; further: potency means the concentration at half of the fitted maximal effect
Target sequence (P15428 whole entry, looked up): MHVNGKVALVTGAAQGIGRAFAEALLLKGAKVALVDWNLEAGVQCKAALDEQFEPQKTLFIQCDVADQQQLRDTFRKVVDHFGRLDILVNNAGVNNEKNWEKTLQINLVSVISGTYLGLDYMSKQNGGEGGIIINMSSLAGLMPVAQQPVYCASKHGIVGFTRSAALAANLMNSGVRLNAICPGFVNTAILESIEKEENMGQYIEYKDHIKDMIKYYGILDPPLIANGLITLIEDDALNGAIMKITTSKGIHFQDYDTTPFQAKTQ
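20 nM HPGD preincubated 15 min at room temperature with compound in 50 mM Tris-HCl pH 8, 0.01% Tween 20. Started with 1 mM NAD+ and 30 uM prostaglandin E2; NADH fluorescence (360/450 nm) read 5 times over 30-s intervals, last minus first.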
ALOX12 inhib: inhibitors of human 12-lipoxygenase (ALOX12); purified 12-hLO, xylenol orange hydroperoxide absorbance; Potency, µM (doses to about 57.1 µM), for inactives: top-dose activity change, negative = inhibition, usual class: inhibitors; actives 0.12% (n = 150,000); active means well fitted inhibition curve with a large enough effect; inconclusive means small, poorly fitted or top-dose-only effect; further: potency means the concentration at half of the fitted maximal effect; nearly all actives have a fitted effect of over 55% in size
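Purified human 12hLO (150 nM), preincubated 15 min with compound, then 40 uM arachidonic acid for 30 min, room temperature, Hepes pH 7.0 with 0.01% Triton X-100. Hydroperoxide detected by ferrous iron/xylenol orange; 573/405 nm absorbance ratio gives reaction progress.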
LMNA splice mod: changes lamin A minigene splicing in HeLa cells. HeLa LMNA splicing GFP/RFP minigene ratio, 48 h. Potency, µM (top dose mostly 46.1 µM), for inactives: at the highest dose ratio change, negative = inhibition, actives largely listed as inhibitors. actives 0.01% (n = 200,000). AID 1487; active means well fitted inhibition curve with a large enough effect in the signal ratio, with a control signal flat, not every such curve was filed as active; inconclusive means small, poorly fitted or top-dose-only effect, or effect the other way, or a change in a side signal; the % refers to the signal ratio; further: potency means the concentration at half of the fitted maximal effect
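Read-out is the ratio of GFP to DsRed2 object intensity, acquired by 488 nm laser-scanning cytometry on HeLa lamin A-EGFP minigene reporter cells. Compound incubation 48 hrs at 37 °C in Opti-MEM with 2% FBS; DMSO 0.5% final.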
An asterisk follows results filed as active; ! = not active in a repeat; [ ] = remark or other dose. Unless noted, the call rests on the fitted dose curve; in most records, active means well fitted inhibition curve with a large enough effect (not every such curve was filed as active); inconclusive means small, poorly fitted or top-dose-only effect, or another doubt; inactive means no such curve, though single readings can be large or run the other way. Unless noted, on the % scale 0 is the no-effect control and ±100 the full control effect.

For Cc1ccc(N(CC(=O)NCc2ccco2)S(=O)(=O)c2ccccc2)cc1 the results were PNC assembly inh -8, ALDH1A1 block inconclusive, HPGD block -9%, ALOX12 inhib -4% and LMNA splice mod 6%.
Cc1ccc(S(=O)(=O)NCCCCCC(=O)NC(C)(C)CO)cc1 was read as PNC assembly inh inconclusive, ALDH1A1 block 7.9µM*, HPGD block -9%, ALOX12 inhib 0% and LMNA splice mod 0%.
For Cn1c(=O)c(Sc2ccccc2)c(O)c2ccccc21 the results were ALDH1A1 block 25µM*.
`CC(=O)Nc1cc[n+](C(C)C(=O)c2ccc(Br)cc2)cc1` (stereo unspecified) gave ALDH1A1 block -1% and LMNA splice mod inconclusive.
`O=C(COc1ccc(Br)cc1)c1ccc2c(c1)CCCC2` gave PNC assembly inh 74, ALDH1A1 block 9%, HPGD block -28%, ALOX12 inhib -2% and LMNA splice mod -2%.
For CCCC(=O)C1=C(c2cccc(OC)c2)N(C(=O)CCC)n2c(C)nnc2S1 the results were LMNA splice mod -25%[46 µM].
`COC(=O)[C@@H]1CCCN1C(=O)CCc1nnc(C2CCCCC2)o1` gave ALDH1A1 block -2% and LMNA splice mod 16%[46 µM].
For COc1ccc(NC(=O)c2cc(-c3ccc(F)cc3)no2)cc1OC the results were LMNA splice mod 5%[46 µM].
For CCOc1ccc(Nc2ncnc3c2nc2n3CCCC2)cc1 the results were LMNA splice mod 3%[46 µM].
`COc1cccc(CS(=O)(=O)c2nnnn2-c2ccccc2)c1` gave ALDH1A1 block 1µM* and HPGD block -15%.
Screening Cc1ccc(N2C(=O)CC(N(CCc3ccccc3)C(=S)Nc3ccc(N(C)C)cc3)C2=O)cc1 (stereo unspecified) returned PNC assembly inh 34, ALDH1A1 block 28µM*, HPGD block -15%, ALOX12 inhib 5% and LMNA splice mod 8%.
For CN(C)c1cccc(O)c1 the results were ALDH1A1 block 8.9µM*, HPGD block -8% and ALOX12 inhib -1%.
O=C(/C=C\c1ccc(-c2ccccc2)o1)c1ccccc1 was read as PNC assembly inh inconclusive, ALDH1A1 block 4µM*, HPGD block inconclusive, ALOX12 inhib -18% and LMNA splice mod inconclusive.
O=C(NC1CCCCC1)c1ccc2c(c1)N(Cc1ccccc1)C(=O)c1ccccc1S2 was read as LMNA splice mod -7%[46 µM].
`CCOc1ccccc1-n1c(C)cc(C=O)c1C` gave ALDH1A1 block inconclusive and LMNA splice mod 20%[46 µM].
`Cc1ccccc1Nc1nnc(SCc2cc([N+](=O)[O-])cc3c2OCOC3)s1` gave PNC assembly inh 33, ALDH1A1 block inconclusive, HPGD block 14µM*, ALOX12 inhib -6% and LMNA splice mod inconclusive.
Screening CC1(OC(=O)C2CCCC2)C(=O)C=C2C=C(c3ccsc3)N(CCCCO)C=C2C1=O (stereo unspecified) returned ALDH1A1 block -3%[13.5 µM], HPGD block -7%, ALOX12 inhib -2%[11.4 µM] and LMNA splice mod -22%[9.22 µM].
`Cc1cccc(C)c1OCC(=O)Nc1ccccc1C(F)(F)F` gave ALDH1A1 block -5% and LMNA splice mod -7%[46 µM].
For CCOC(=O)c1sc(NC(=O)CCCn2nc([N+](=O)[O-])c(Cl)c2C)c(C(=O)OCC)c1C the results were PNC assembly inh 37, ALDH1A1 block -5%, HPGD block -8%, ALOX12 inhib -3% and LMNA splice mod -7%.
CC(C)c1onc(C(=O)N2CCN(Cc3ccccc3)CC2)c1[N+](=O)[O-] was read as PNC assembly inh 16, ALDH1A1 block 2.5µM*, HPGD block -8%, ALOX12 inhib -2% and LMNA splice mod inconclusive.
`Cc1ccc(NC(=O)CCn2c(=S)oc3ccccc32)cc1` gave ALDH1A1 block -2%.
Screening CN(Cc1ccccc1)C(=O)CCCn1c(=O)[nH]c2cc(Cl)ccc2c1=O returned PNC assembly inh 51, ALDH1A1 block -8%, HPGD block 25µM*, ALOX12 inhib -1% and LMNA splice mod -10%.
Cc1ccc(C(=O)n2ncn(C)c2=S)cc1 was read as ALDH1A1 block 6.3µM* and LMNA splice mod -26%[46 µM].
Screening Cc1ccc(-c2csc(NC(=O)c3ccc(-c4ccccc4)cc3)n2)o1 returned PNC assembly inh -7, ALDH1A1 block 20µM*, HPGD block inconclusive, ALOX12 inhib inconclusive and LMNA splice mod inconclusive.
For COc1ncnc2c1oc1nc(CC(C)C)c3c(c12)CCCC3 the results were PNC assembly inh inconclusive, ALDH1A1 block 14µM*, HPGD block -7%, ALOX12 inhib -1% and LMNA splice mod 4%.
Screening CC(=O)c1cc(NC(=O)c2ccc(C)cc2)c(=O)oc1C returned ALDH1A1 block 22µM*.
For c1ccc2nc3c(nc2c1)sc1nc2ccccc2n13 the results were PNC assembly inh -14, ALDH1A1 block 9%, HPGD block -21%, ALOX12 inhib 1% and LMNA splice mod -5%.
Screening CCN(Cc1ccccc1)S(=O)(=O)c1ccc2c(c1)CC(C)N2C(=O)C1CCC1 (stereo unspecified) returned LMNA splice mod -19%[46 µM].
COc1ccccc1-c1nccc(-n2ccnc2)n1 was read as ALDH1A1 block 11%, HPGD block -7%, ALOX12 inhib 0% and LMNA splice mod -13%.
Screening CCN(CC)c1ccc(NC(=O)C2CC3CCC2C3)cc1 (stereo unspecified) returned PNC assembly inh 1, ALDH1A1 block 13µM*, HPGD block 18µM*, ALOX12 inhib -9% and LMNA splice mod 14%.
O=S(=O)(N/N=C/c1ccc(N2CCOCC2)cc1)c1ccccc1 was read as ALDH1A1 block 10µM*.
CC(C)c1nc(=S)c2ccccc2[nH]1 was read as PNC assembly inh -17, ALDH1A1 block 14µM*, HPGD block inconclusive, ALOX12 inhib -7% and LMNA splice mod 2%.
Cc1ccc(CNC(=O)CCNS(=O)(=O)c2ccc(C)cc2)cc1 was read as PNC assembly inh 5, ALDH1A1 block 14µM*, HPGD block -7%, ALOX12 inhib 2% and LMNA splice mod 13%.
